# In PubChem BioAssay AID651558 (National Center for Advancing Translational Sciences (NCATS), 2012):
# Values joined by “and” are separate entries in the source; they are usually repeats but may differ in a detail not shown here. Identical values can stand only once. Screen size: about 1,200 compounds; about 480 (40%) were called active. Inconclusive results (about 29%) are left out. This is one part of the list. A number with no mark means an inactive call. The call rests on the fitted dose curve; in most records, active means well fitted inhibition curve with a large enough effect; inconclusive means small, poorly fitted or top-dose-only effect; inactive means no such curve, though single readings can be large or run the other way.
# Test: qHTS Assay to Find Inhibitors of Chronic Active B-Cell Receptor Signaling: Hit Validation in Primary Screen; further: nearly all actives have a fitted effect of over 75% in size
# Settings: ABC-DLBCL IkB-luc/CBR ratio luminescence, 4 h; series mostly up to 46.1 µM; activity change, negative = inhibition: at the top concentration
# Summary of the method: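 TMD8 ABC-DLBCL cells carrying doxycycline-inducible IkBa-green luciferase fusion and free red luciferase, 0.5% FBS, dosed 46 uM–3 nM with doxycycline for 4 h at 37C. Green/red luminescence ratio normalized to basal and 10 uM MG-132.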
# On the % scale 0 is the no-effect control and ±100 the full control effect; potency means the concentration at half of the fitted maximal effect.
Compound,Potency,"activity change, negative = inhibition [%]"
COc1cc(/C=C/c2ccc3cccc(O)c3n2)cc(Br)c1OC,20.6 µM (active),
O=C(CN1CCC(NC(=O)Nc2ccc(F)cc2)CC1)Nc1ccccc1[N+](=O)[O-],,-17.7
Cc1cccc(NC(=S)N/N=C/C(C)c2ccccc2)c1C (centres undefined),,-3.28
CCC1=Nc2cc(C(=O)NCc3cccnc3)ccc2Sc2ccc(C)cc21,18.4 µM (active),
COc1cccc(N2CCN(C(=O)c3ccc(CS(=O)c4ccc(C)cc4)o3)CC2)c1 (centres undefined),6.51 µM (active),
COc1ccc(OC)c(S(=O)(=O)Nc2ccc(-c3ccc4nnc(C)n4n3)cc2)c1,,182
Cc1cccc(C(=O)N[C@H](C(=O)Nc2nc3ccccc3[nH]2)C(C)C)c1,3.26 µM (active),
Cc1ccc(/C(C#N)=C\c2ccc(N3CCOCC3)o2)cc1,,-22.5
N#C/C(=C\c1cn(Cc2ccc(F)cc2)c2ccccc12)C(=O)NCc1ccco1,,36.4
Cc1ccc(N(C)S(=O)(=O)c2ccc(-c3cnc(C4CC4)o3)cc2)cc1,5.8 µM (active),
CC1=Nc2cc(C(=O)NCC3CCCO3)ccc2Sc2ccc(C)cc21 (centres undefined),7.31 µM (active),
CCc1ccc(CNC(=O)Cc2ccc(NC(=O)C3=C(C)OCCS3)cc2)cc1,2.06 µM (active),
Cc1nn(CCC(=O)NNC(=S)NCC(C)C)c(C)c1Br,,-4.7
C(=N\Nc1nc2ccccc2[nH]1)/C1CCCCC1,,2.77
COc1ccc(OC)c(C2CC(=O)c3c([nH]c(C(=O)OC(C)C)c3C)C2)c1 (centres undefined),1.64 µM (active),
COC(=O)COc1cccc2c(=O)n(CC(=O)NCc3ccccc3)ccc12,9.2 µM (active),
CCCC(=O)OCCNc1cc(Sc2nccn2C)c2nonc2c1[N+](=O)[O-],3.66 µM (active),
CC(=O)c1ccc2c(c1)CC(C)C(=O)N2C (centres undefined),,-24.3
CCCCN(C(=O)CSc1nc2ccccc2n1CC)C1CCS(=O)(=O)C1 (centres undefined),,-4.85
COc1ccc(-c2c(C)nn3c(N)c(C#N)cnc23)cc1OC,20.6 µM (active),
COC(=O)c1ccc(CNC(=O)Cn2cnc3c(NCc4ccccc4)ncnc32)cc1,,-3.53
COc1cc(-c2noc(C)c2/C=C/c2ccc(OC(C)=O)cc2)cc(OC)c1OC,4.61 µM (active),
CCOC(=O)Cc1csc(NC(=S)NC(=O)c2ccccc2)n1,,-5.26
CC(C)(C)NNC(=S)Nc1cccc(F)c1,,-8.63
CCOc1ccccc1N=NC1C(=O)N(C(N)=S)N=C1C (centres undefined),,24.5

Compound,Potency,"activity change, negative = inhibition [%]"
O=C(CSc1cccc[n+]1[O-])c1ccccc1Br,,-17.2
CCCCN1C(=O)N(C)C2C1N(C)C(=O)N2CCCC (centres undefined),,-3.55
CCONC(=O)Nc1ccccc1[N+](=O)[O-],,-13.6
N#CC(C#N)=C(N)CSc1cccc[n+]1[O-],,-7.23
CCn1ncc(C2=NOC(C(=O)NCc3ccccc3)C2)c1C (centres undefined),18.4 µM (active),
Oc1[nH]c2ccc(Br)cc2c1N=NC(=S)Nc1ccc(F)cc1,,6.69
Oc1cccc(Nc2nc(N3CCOCC3)nc(N3CCOCC3)n2)c1,8.2 µM (active),
COc1ccc(/C=N/NC(=O)c2cc3c(OC)ccc(OC)c3[nH]2)cc1O,2.31 µM (active),
COc1ccc(NC(=S)NC(=O)/C=C/c2ccco2)cc1,,-12.3
COc1ccc(/C=N/NC(=O)c2[nH]c3ccc(C)cc3c2-c2ccccc2)c(C(=O)O)c1OC,,11.9
CCCCOc1ccc2c(C)cc(=O)oc2c1OCCCC,,-11.1
S=C(Nc1ccccc1)c1nc2ccccc2s1,,-4.37
Cc1ccc(C)c(NC(=S)N=Nc2c(O)n(C)c3ccc(S(=O)(=O)N4CCOCC4)cc23)c1,,35.1
COc1cc(-c2noc(C)c2C#Cc2ccsc2)cc(OC)c1OC,8.2 µM (active),
O=C(O)CCCCCCCCc1cn(Cc2ccc(C(=O)c3ccccc3)cc2)nn1,,31.6
COc1ccc(-c2nn(-c3ccccc3)cc2C(=O)NC(=S)NNC(=O)c2ccncc2)cc1,,-10.6
O=C(COc1ccc(C(=O)c2ccccc2)cc1)NCc1ccc(F)cc1,4.61 µM (active),
C/C(=N\NC(=O)C(C)n1nc(C)c([N+](=O)[O-])c1C)c1ccccc1O (centres undefined),,-4.79
COc1ccc(COC(=O)c2cc([N+](=O)[O-])ccc2N2CCOCC2)cc1F,0.092 µM (active),
COC(=O)c1cnc(Oc2ccc(NC(=O)NC(=O)c3c(OC)cccc3OC)cc2)cc1C(F)(F)F,1.84 µM (active),
COc1cc(OC)cc(C(=O)NCC(=O)Nc2ccc(-c3ccccc3)cc2)c1,20.6 µM (active),
NNC(=O)/C(=C\c1ccco1)NC(=O)c1ccco1,,-4.29
O=C1NC(=O)C(=C2CCCCCC2)S1,,39.3
N=C1SCC(=O)N1c1ncc(Cc2cccc(Cl)c2)s1,20.6 µM (active),
Cc1ccccc1-c1nc2c3ccccc3nc(=S)n2[nH]1,,-3.4

Compound,Potency,"activity change, negative = inhibition [%]"
Fc1ccc(NC(=S)N/N=C/c2ccc(F)c(F)c2)cc1,,32.7
NC(=S)N/N=C/c1ncc(C(F)(F)F)cc1Cl,,183
Cc1ccc(S(=O)(=O)Nc2cccc(-c3ccc4nncn4n3)c2)cc1,16.4 µM (active),
Cc1cc(C)c2ccc(/C=N/O)nc2c1O,,-9.13
CCOCCOC(=O)c1[nH]c2c(c1C)C(=O)CC(c1ccccc1)C2 (centres undefined),1.64 µM (active),
O=C(COC(=O)Cc1ccc(-c2ccccc2)cc1)NCc1ccccc1,,-6.66
Cc1cccc(NC(=S)NNC(=O)CCn2cc(C)cn2)c1,,-3.27
COc1ccc(C(=O)NN(C)c2nc(C(F)(F)F)nc3ccccc23)cc1,0.291 µM (active),
CCN(CC)c1ccc(-c2nn3c(-c4n[nH]c5c4CCC5)nnc3s2)cc1,0.651 µM (active),
Cc1ccccc1C(=O)Oc1ccc2ccc(O)cc2c1,,-6.71
CC1=NN(C(N)=S)C(=O)C1N=Nc1ccc(C)c(Br)c1 (centres undefined),,-10.3
Cc1cc(C(=O)OCC(=O)NCc2ccco2)c(C)n1-c1ccc(F)cc1,,38.7
NNC(=O)c1cc2cc(OC(F)(F)F)ccc2[nH]1,,0.4
COc1cc(C(=O)N/N=C(\C)Cc2ccccc2)cc(OC)c1OC,,-14
O=C(Oc1c(CN2CCOCC2)cc(Cl)c2cccnc12)c1cccs1,,-6.17
Cc1ccc(S(=O)(=O)Cc2ccc(C(=O)N3CCN(c4cccc(C)c4C)CC3)o2)cc1,5.17 µM (active) and 20.6 µM (active),
NCCNC(=O)Cc1ccc(NC(=O)Cc2ccc(Nc3ncnc4c3ncn4[C@@H]3O[C@H](CO)[C@@H](O)[C@H]3O)cc2)cc1,0.461 µM (active),
C#CCOc1ccc(C2C3=C(COC3=O)Nc3cc4c(cc32)OCO4)cc1OC (centres undefined),0.146 µM (active),
Cc1ccc(CCC(=O)Nc2ncc(Cc3cc(Cl)ccc3Cl)s2)o1,1.3 µM (active),
CCOc1ccccc1C1CC(=O)Nc2cc3c(cc21)OCCO3 (centres undefined),10.3 µM (active),
CCNC(=S)N/N=C(\C)c1ccc(Cl)s1,,-17.5
CC1CC(C)CN(S(=O)(=O)c2ccc(NC(=O)c3ccc(=O)[nH]c3)cc2)C1 (centres undefined),9.2 µM (active),
COc1ccc(C2=Nn3c(nnc3C3CCCCC3)SC2)cc1OC,2.31 µM (active),
OCC1OC(n2cnc3c(NC4CCCCC4)ncnc32)C(O)C1O (centres undefined),1.46 µM (active),
CCc1cc2c(=O)[nH]c(-c3ccccn3)nc2s1,14.6 µM (active),

Compound,Potency,"activity change, negative = inhibition [%]"
COc1ccc(C2=NN(C(C)=O)C(c3cccs3)C2)cc1OC (centres undefined),,31.9
C=CCn1c(SC2CCOC2=O)nc2sc(C)c(C)c2c1=O (centres undefined),,-15.6
C=CCNC(=S)N/N=C/c1ccc(C)cc1C,,-9.31
O=C(N1CCN(c2ccccn2)CC1)N1c2ccccc2Sc2ccccc21,7.31 µM (active),
CCCNc1nc(-c2ccccc2)c(C(=O)OCC)cc1C#N,18.4 µM (active),
CCCC(C)NC(=O)c1ccc(C2SCC(=O)N2Cc2ccco2)cc1 (centres undefined),,-16.5
N#CCSc1nc(N)c(C#N)c(C2CCCCC2)c1C#N,,-9.34
O=C(CCl)Nc1cccc(S(=O)(=O)NC2=NCCC2)c1,13 µM (active),
COc1ccc(-c2cnc3c(c2)CCC3(C#N)C#N)cc1,3.66 µM (active),
CCC(C)NC(=O)c1ccccc1NC(=O)c1ccc(CSc2ccccc2)cc1 (centres undefined),,39.9
O=C(CSc1ncccc1C(=O)O)c1ccc2ccccc2c1,,-0.833
Cc1ccccc1NC(=S)NCc1ccc2c(c1)cc(C)n2C,1.46 µM (active),
COc1ccc(C2CC(c3ccncc3)=NN2c2ccc(S(N)(=O)=O)cc2)cc1 (centres undefined),,112
Oc1ccccc1N=Nc1ccccc1O,,5.71
CC(=O)Nc1ccc(S(=O)(=O)N2c3ccccc3C(C)=CC2(C)C)cc1,4.11 µM (active),
COc1ccc(NC(=S)N/N=C/c2ccc(F)c(F)c2)cc1,,-4.94
COc1ccccc1C1=NOC(COc2ccc3c(C)cc(=O)oc3c2)C1 (centres undefined),8.2 µM (active),
O=C(CCl)Nc1cccc(S(=O)(=O)NC2=NCCCCC2)c1,8.2 µM (active),
COc1ccc(C2CC(c3c(O)cc(C)oc3=O)=NCCS2)c(OC)c1 (centres undefined),1.16 µM (active),
COc1ccc(/C(C)=N/Nc2ccc(C(=O)O)cc2)cc1OC,0.0231 µM (active),
Cc1ccc2[nH]c(-c3cccc(F)c3)cc(=O)c2c1,4.11 µM (active),
COc1cc(Nc2c3c(nc4ccccc24)CCC3)cc(OC)c1OC,18.4 µM (active),
COc1cc(-c2c(-c3cc(OC)c(OC)c(OC)c3)noc2C)ccc1F,1.3 µM (active),
Cc1cccc(NS(=O)(=O)c2ccc(C3CCCCC3)cc2)n1,,-20.7
